# Test results as given in publication PMC5540273 (PLoS ONE, 2017).
# Tests used:
# Conditions in all cases: concentration: 1 μM, replicates: in singlicate; n = 1
# [1] = tested on: CAMK2G
# [2] = tested on: CAMK4
# [3] = tested on: CAMKK1
# [4] = tested on: CAMKK2
# [5] = tested on: CASK
# [6] = tested on: T1, CDC2L1
# T1 construct: gene CDK11B
# [7] = tested on: CDC2L2
# [8] = tested on: T2, CDC2L5
# T2 construct: gene CDK13
# [9] = tested on: T3, CDK11
# T3 construct: gene CDK19
# [10] = tested on: CDK2
# [11] = tested on: CDK3
# [12] = tested on: CDK4-cyclinD1
# [13] = tested on: CDK4-cyclinD3
# [14] = tested on: CDK4
# [15] = tested on: CDK5
# [16] = tested on: CDK7
# [17] = tested on: CDK8
# [18] = tested on: CDK9
# [19] = tested on: CDKL1
# [20] = tested on: CDKL2
# 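Note: KINOMEscan kinase panel screen.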
SMILES,%Inh [1] [%],%Inh [2] [%],%Inh [3] [%],%Inh [4] [%],%Inh [5] [%],%Inh [6] [%],%Inh [7] [%],%Inh [8] [%],%Inh [9] [%],%Inh [10] [%],%Inh [11] [%],%Inh [12] [%],%Inh [13] [%],%Inh [14] [%],%Inh [15] [%],%Inh [16] [%],%Inh [17] [%],%Inh [18] [%],%Inh [19] [%],%Inh [20] [%]
CCS(=O)(=O)c1ccc(OC)c(Nc2ncc(-c3ccc(F)cc3)o2)c1.Cl [GW591947],21,0,1,12,3,0,0,0,19,0,0,0,0,14,0,0,19,0,14,29
COc1ccc(-n2cnc3c(N)ncnc32)cc1 [SKF-97236],6,12,0,0,0,0,0,4,0,19,25,0,0,11,8,11,0,0,29,1
COC(=O)c1c(-c2ccccc2)c2cc(C)ccc2c(=O)n1Cc1ccccc1,0,0,0,6,0,0,0,0,0,0,0,0,0,0,0,0,5,0,4,0
COc1cc(OC)cc(-c2cc3cnc(N)nc3nc2NC(=O)NC(C)(C)C)c1,23,0,16,29,0,2,0,0,0,0,14,0,8,0,0,31,0,0,0,0
CCCC(=O)Nc1n[nH]c2ncc(-c3cccc4ccccc34)cc12 [SB-642057],28,22,20,30,34,0,1,0,0,56,51,0,37,0,0,0,7,0,10,0
Nc1nccc2scc(-c3ccc4c(c3)CCN4C(=O)Cc3ccccc3)c12 [GSK2576924],0,3,0,7,15,8,16,0,57,0,9,0,0,13,0,7,70,0,7,17
COc1cc2ncn(-c3cc(OCc4ccncc4Br)c(C(N)=O)s3)c2cc1OC [GW854278],11,0,15,17,34,5,10,5,11,1,5,13,0,0,0,0,15,0,14,0
Cl.NS(=O)(=O)c1cccc(Nc2cc(-c3ccc(F)cc3)n[nH]2)c1 [GW824645],0,2,0,0,20,0,0,0,3,5,29,0,0,0,0,1,0,5,3,0
Nc1nc(-c2ccccc2F)c(-c2ccnc3ccccc23)s1 [GW560459],10,0,10,4,0,0,8,0,0,0,0,11,0,32,0,0,39,0,0,26
Cc1ccc(Oc2ccc(Nc3ncnc4cc[nH]c34)cc2C)cn1,15,0,9,5,0,0,7,0,19,0,0,4,0,29,9,40,0,10,1,0
Nc1nc(N)c2nc(-c3ccccc3)[nH]c2n1 [SKF-12778],4,0,6,0,0,0,0,5,0,0,1,20,0,0,5,7,23,0,0,2
